Screening data: PubChem BioAssay, The Scripps Research Institute Molecular Screening Center
MITF primary – inhibitors of human MITF; 650,000 tested, 0.91% active; inhibition, % at 2.6 µM; AlphaScreen MITF homodimerization, bead proximity signal; O75030; in the data active means inhibition above about 50%;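 further: 0% = vehicle wells with protein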
TEAD-YAP block – TEAD-YAP interaction inhibition; HEK-TIYL cells, TEAD-Gal4/YAP UAS-luciferase luminescence; inhibition, % at 9.12 µM; 640,000 tested, 1.4% active; AID 1259422; in the data active means inhibition above about 32%;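 further: 0% = median of test compound wells and 100% = reference inhibitor wells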
FBW7 act – activators of human E3 ligase FBW7 | Q969H0 | AlphaScreen FBW7–phospho-cyclin E peptide binding, activator screen | normalized activity (activation), % at 26.1 µM | 650,000 tested, 0.13% active | AID 1259310; in the data active means normalized activity above about 1.9%;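 further: purified mutant Fbw7 with reduced substrate affinity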
GPR151 activ – activators of human GPR151 | PathHunter beta-arrestin GPR151 cells, luminescence | activation, % at 11.2 µM | 650,000 tested, 1% active | AID 1508602; in the data active means activation above about 4.9%;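 further: 0% = median of compound wells and 100% = cells with positive control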
GPR151 confirm – confirmation of human GPR151 activators. shares compounds with GPR151 activ. GPR151 PathHunter beta-arrestin cells, luminescence, 90 min; % of EA-reagent control over plate median. activation, % at 11.2 µM. 6,700 tested, under 10 active;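 active means mean percent activation across replicates above the confirmation screen cutoff of 4.91%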
GPR119 counter – activates human GPR119 in a GPR151 counter-screen. shares compounds with GPR151 activ. GPR119 PathHunter beta-arrestin cells, luminescence, 90 min; 0 = compound-well median, 100 = enzyme-acceptor control. activation, % at 11.2 µM. 6,700 tested, 0.3% active. AID 1508611;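 active means mean percent activation in the counterscreen above 29.09%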;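 further: counterscreen on off-target GPR119 to flag nonselective hits from the GPR151 activator screen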
* hit, by the source's call; · = no result shown. In the library only some 3.5% were active in any assay of this set; here they are far more common.

SMILES	MITF primary	TEAD-YAP block	FBW7 act	GPR151 activ	GPR151 confirm	GPR119 counter
COc1ccc(S(=O)(=O)N(C)Cc2ccccc2)cc1C	4	-3	0	11*	0	-6
O=C(NCCCc1ccccc1)C1CCN(C(=O)N2CCOc3ccccc32)CC1	7	1	0	6.1*	1	-7
COc1ccc(CCn2c(SCC(=O)c3ccc(F)cc3)nc3ccccc3c2=O)cc1OC	1	-1	0	5.4*	1	9
COCCNc1cc(-c2ccccn2)nc(-c2ccccc2)n1	1	17	0	-1	·	·
CCOC(=O)N1CCC(N(CCN(C)C)C(=S)Nc2ccc(C)c(F)c2)CC1	2	-2	0	0	·	·
COc1cc(N2CCOCC2)ccc1/C=C1\C(=O)NC(=S)N(c2ccc(F)cc2)C1=O	7	8	0	5.2*	0	-4
CN1CCCc2cc(C(CN)N3CCCCC3)ccc21 (stereo not drawn)	24	12	0	6.7*	0	-9
O=C(CS(=O)(=O)c1ccccc1)NCc1ccc2c(c1)OCO2	8	-3	0	5.1*	1	14
O=C(CSc1nc2sc3c(c2c(=O)n1-c1ccccc1)CCCC3)c1cccc2ccccc12	-14	-1	0	1	·	·
CCc1nc(N)c(C#N)c(-c2ccc([N+](=O)[O-])cc2)c1C	7	-9	0	5.3*	1	15
Cn1c(SCc2cccc(F)c2)ncc(C(=O)Nc2ccccc2)c1=O	12	-6	0	-1	·	·
COCCNC(=O)c1ccccc1NC(=O)C(C)N(c1ccc(OC)cc1)S(C)(=O)=O (stereo not drawn)	-10	-3	0	6.7*	0	-8
O=C(Nc1ccc(Cl)cc1)c1cc(S(=O)(=O)NCCC2=CCCCC2)ccc1F	9	27	0	1	·	·
O=C(Nc1ccc(Cl)c(C(F)(F)F)c1)c1ccc2c(=O)n(Cc3cccc(Br)c3)c(=S)[nH]c2c1	19	0	0	6.2*	-1	-3
CCc1ccccc1NC(=O)CCC(=O)OCC(=O)c1ccc(Cl)cc1	10	11	0	8.7*	0	-6
CCOC(=O)C1=C(C)NC2=C(C(=O)c3ccccc32)C1c1ccc(C)c(Cl)c1 (stereo not drawn)	-4	-1	0	0	·	·
[O-][n+]1ccccc1SSc1cccc[n+]1[O-]	1	96*	0	6.9*	-1	-14
COc1ccc([N+](=O)[O-])cc1N=Cc1cccc([N+](=O)[O-])c1	4	-3	0	-1	·	·
COc1ccc([N+](=O)[O-])cc1N=Cc1ccc(C#N)cc1	-6	1	0	5.1*	0	6
CC(=O)Nc1ccc(S(=O)(=O)Nc2ccc(Cl)c(C(F)(F)F)c2)cc1	15	-2	0	0	·	·
CCOC(=O)C1=C(C)Nc2nnnn2C1c1cccc(O)c1 (stereo not drawn)	-1	1	0	13*	-1	2
Fc1cccc(-c2nc3cccnc3nc2-c2cccc(F)c2)c1	2	13	0	-1	·	·
CCc1ccccc1NCN1C(=O)c2cccnc2C1=O	29	5	0	-2	·	·
O=C(CSc1n[nH]c(=O)n1C1CC1)NCc1ccc2c(c1)OCO2	-12	17	0	6.3*	0	0
Cc1cc(C)c(OCCCCN2CCNCC2)c(C)c1	0	-4	0	0	·	·
O=C1c2ccccc2C(=O)c2c(O)ccc(O)c21	5	1	0	18*	0	2
Cc1ccc(S(=O)(=O)Oc2ccccc2/C=N/N=C(N)N)cc1	2	10	0	-1	·	·
